# Test results as given in PubChem BioAssay AID504607 (Sanford-Burnham Center for Chemical Genomics, 2011).
# Screen size: about 6,200 compounds; about 4,800 (77%) were called active. So high a share suggests a set chosen from earlier hits. Not all results are given here. Values without a mark were called inactive.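 The calls were made as follows: active = mean inhibition at 8 µM reaching about 37%, which flags the compound as non-specific (limit read from the data); inactive = the rest.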
# Assay: full-length luciferase signal inhibition, confirmation, counter-screen for Mdm2/MdmX interaction inhibitor project, cell-based, single concentration, SaOS-2 (AID 504607);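 also: p53-null SaOS-2 cells with luciferase driven by a doxycycline-inducible promoter; compound on cells about two nights before reading with doxycycline added after day one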
# Conditions: SaOS-2 full-length luciferase counterscreen, luminescence; at 8 µM; active compounds read high
row,SMILES,inhibition
1,COc1ccc(CN(C)C(=O)c2cc(-c3ccc(C)cc3C)nc3ccccc23)c(OC)c1OC,62.1% (active)
2,CCn1cc(CN2CCC(C(=O)Nc3cccc(-c4cccc(Cl)c4)c3)CC2)c(C)n1,74.2% (active)
3,CN(C)CCCn1c(=O)n(Cc2ccccc2)c(=O)c2c3c(sc21)CCCCC3,70% (active)
4,COc1ccc(CNc2nc(NCc3ccc(OC)cc3)c3ncn(C4CCCC4)c3n2)cc1,73% (active)
5,CC(C)Cc1nc(Nc2ccc(S(=O)(=O)N3CCCC3)cc2)c2nnn(Cc3ccccc3)c2n1,24.1%
6,OC(CNCC1CCCO1)Cn1c2ccc(Br)cc2c2cc(Br)ccc21 (centres undefined),52.2% (active)
7,CC(NC(=O)Nc1ccccc1)C(c1cccs1)N1CCN(c2ccccc2)CC1 (centres undefined),58% (active)
8,Clc1cccc(Cl)c1OCCOCCNCc1ccccc1,33%
9,O=C(CCCN1C(=O)/C(=C\c2ccco2)SC1=S)Nc1cccc2ccccc12,28.5%
10,Cc1ccc2[nH]c(=O)c(CN(CCCN(C)C)C(=O)Nc3cccc(Cl)c3)cc2c1,66.6% (active)
11,CCCC(=O)Nc1nc2ccc(NC(=O)c3cccnc3)cc2s1,108% (active)
12,COc1ccc(-c2cn[nH]c2-c2ccc(OC)cc2)cc1,35.1%
13,COCCCNc1nc2c(-c3cccc(C)c3)nnn2c2ccc(Cl)cc12,54.2% (active)
14,C=C(C)C(=O)O[C@H]1C/C(C)=C\C(=O)/C=C(\C)[C@H](O)[C@@H]2OC(=O)C(=C)[C@@H]21,51.4% (active)
15,COc1ccc(/C=C2\SC(=S)N(CCC(=O)Nc3ccccn3)C2=O)cc1OC,72.7% (active)
16,COc1ccc(-c2n[nH]c(C)c2-c2ccc(OC)c(OC)c2)c(O)c1,53.7% (active)
17,COc1cccc2sc(N(CCCN(C)C)C(=O)CCS(=O)(=O)c3ccccc3)nc12,21.2%
18,CN1CCN(CCCNC(=O)c2ccc(/C=C3\Oc4ccccc4N(Cc4ccc(Cl)cc4)C3=O)cc2)CC1,62.6% (active)
19,CC(NC(=O)c1ccc(N2CCNCC2)c([N+](=O)[O-])c1)C12CC3CC(CC(C3)C1)C2 (centres undefined),56.5% (active)
20,CCNS(=O)(=O)c1ccc(NC(=O)Nc2cccc(C(F)(F)F)c2)cc1,53.4% (active)
21,c1ccc2c(c1)C(=NC1CCCCC1)NC2=NC1CCCCC1,42.2% (active)
22,Cc1ccc(-c2cn3cc(C)ccc3n2)cc1,29%
23,CC(=O)c1ccc(S(=O)(=O)N2CCN(C(=O)/C=C/c3ccc4ccccc4n3)CC2)cc1,46.9% (active)

row,SMILES,inhibition
1,Cc1nc(N=C(N)N)nc2c(C)cccc12,63.3% (active)
2,CCOC(=O)c1c(-c2ccc(C)cc2C)csc1NC(=O)CSc1nnnn1C,73.6% (active)
3,Cc1ccccc1OCCOc1ccc([N+](=O)[O-])cc1/C=N/n1cnnc1,89% (active)
4,Nc1nc(CC(=O)CSc2ccc(Cl)cc2)nc(Nc2ccc(F)cc2)n1,29.2%
5,Cc1[nH]c(C)c(S(=O)(=O)N2CCN(c3cccc(C(F)(F)F)c3)CC2)c1C(=O)N1CCCCC1,54.6% (active)
6,COc1ccc(C(=O)O/N=C(\N)Cc2ccc(Cl)cc2Cl)cc1OC,47.8% (active)
7,CCNC(=O)c1c(O)c2cccc3c2n(c1=O)CC3,22.6%
8,C=CCn1c(SCc2c(C)noc2C)nc2sc3c(c2c1=O)CCC(C)C3 (centres undefined),52.9% (active)
9,Cc1cccc(Nc2ccccc2C(=O)NCc2ccco2)c1C,39.6% (active)
10,CCCCCCCCCCOC(=O)Cn1c(COc2cccc(OC)c2)[n+](C)c2ccccc21,31.2%
11,COc1cccc2sc(N(CCCN(C)C)C(=O)C(c3ccccc3)c3ccccc3)nc12,24.8%
12,O=C(CCCN1C(=O)/C(=C\c2ccccc2)SC1=S)Nc1ccccc1O,30.3%
13,COc1cc(NC(=O)c2[nH]cnc2C(N)=O)cc(C(=O)Nc2cccc(C(F)(F)F)c2)c1,50% (active)
14,CN(NC(=O)c1ccccc1)c1nc2ccccc2nc1C(F)(F)F,68.8% (active)
15,CCN1C(=O)c2cccc3c(S(=O)(=O)Nc4ccccc4O)ccc1c23,76.6% (active)
16,Cc1nnc(NC(=O)Nc2ccc(Cl)c(Cl)c2)s1,33.4%
17,COc1ccc2cc1Oc1ccc(cc1)C[C@H]1c3cc(c(OC)cc3CCN1C)Oc1c(O)c(OC)cc3c1[C@H](C2)N(C)CC3,51.1% (active)
18,CC(=O)c1ccc(Oc2cc(C)nc(-n3nc(C)cc3C)n2)cc1,78.7% (active)
19,N#Cc1ccc(C(=O)Nc2nc(-c3cccs3)c(C(=O)C(F)(F)F)s2)cc1,54.4% (active)
20,Cc1ccc(-c2csc(NC3OC(=O)c4ccccc43)n2)cc1 (centres undefined),23.7%
21,CC1CCN(C(=O)c2ccc(S(=O)(=O)Cc3cc(F)ccc3F)c([N+](=O)[O-])c2)CC1,44.1% (active)
22,Cc1cc(=O)oc2cc(OCC3CC(c4ccccc4Cl)=NO3)ccc12 (centres undefined),117% (active)
23,CCOC(=O)/C=C/C(=O)OCC(=O)NC(c1ccccc1)c1ccccc1,56.8% (active)

row,SMILES,inhibition
1,CCCOc1ccccc1C1CC(=O)Nc2cc3c(cc21)OCO3 (centres undefined),74.9% (active)
2,CSc1nc(-c2ccccc2)nc(C(Cl)Cl)n1,49.7% (active)
3,Cc1c(C(=O)N/N=C/c2ccccc2)[nH]c2c([N+](=O)[O-])cccc12,48.3% (active)
4,Cn1c(C(=O)NCCCN2CCN(c3cccc(Cl)c3)CC2)cc2c(=O)n(C)c3ccccc3c21,61.5% (active)
5,Cc1cc(Nc2cc(N3CCN(C)CC3)nc(Sc3ccc(NC(=O)C4CC4)cc3)n2)n[nH]1,41.6% (active)
6,Cc1nc(/N=C(\N)NC(=O)NC2CCCCC2)nc2ccccc12,34.4%
7,CC1CCCCC1NC(=O)/C(C#N)=C/C=C/c1ccccc1[N+](=O)[O-] (centres undefined),57.2% (active)
8,O=C(c1[nH]ncc1-c1ccc(Cl)cc1)C1CO1 (centres undefined),45.8% (active)
9,COc1ccc(C2=Nn3c(nnc3-c3ccccc3OC)SC2)cc1OC1CCCC1,68.2% (active)
10,FC(F)(F)c1nnc2c3ccccc3c(Cl)nn12,79.9% (active)
11,Brc1ccc2ncnc(NCc3cccnc3)c2c1,26.8%
12,Cc1c(CN2CCC(CO)(CCOc3ccccc3)CC2)[nH]c2ccc(Cl)cc12,53.7% (active)
13,Cc1ccc(-c2nn(C(C)(C)C)c3ncnc(N)c23)cc1,30.7%
14,CC[C@]1(C(=O)OC)[C@H]2C(=O)N(Cc3ccccc3)C(=O)[C@H]2[C@H]2CN=C(SCc3ccc(Cl)cc3)N21,52.2% (active)
15,CN(C)c1ccnc2sc3c(=O)n(Cc4ccccc4)cnc3c12,15.1%
16,O=C(Nc1nc2ccc([N+](=O)[O-])cc2s1)c1ccc(S(=O)(=O)N2CCCc3ccccc32)cc1,20%
17,Cc1cccc(N(C)C(=O)c2cc3c(=O)[nH]c4ccc(C)cc4c3s2)c1,43.4% (active)
18,CCOC(=O)/C(=C\c1ccc([N+](=O)[O-])cc1)C(=O)c1cc(C(C)=O)c(Nc2ccccc2)s1,50.6% (active)
19,O=C(/C(=C/c1cccc(Cl)c1)c1nc2ccccc2[nH]1)c1ccccc1,97.6% (active)
20,Cc1cccc2sc(N(CCCN(C)C)C(=O)CCS(=O)(=O)c3ccccc3)nc12,14.4%
21,O=C(/C=C/c1ccc(Cl)c([N+](=O)[O-])c1)c1ccc(O)cc1,59.3% (active)
22,O=[N+]([O-])/C=C/c1ccc2c(ccn2Cc2ccccc2)c1,49% (active)
23,Cc1ccccc1C(=O)N1CCN(c2ccc(NC(=O)c3cccs3)cc2)CC1,65.1% (active)
